Screening results: PubChem BioAssay, The Scripps Research Institute Molecular Screening Center
CHRM1 antagonist: blocks human M1 muscarinic receptor; P11229; CHO-K1 hM1, Fluo-8 calcium fluorescence, ACh EC80 antagonist; 360,000 tested, 1.3% active; inhibition, % at 3 µM;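 active = percent inhibition above its own plate's cutoff, namely the mean of that plate's compound wells plus 3 SD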;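 note: peak over basal fluorescence ratio during 140 s after agonist addition; 0% = ACh EC80 plus DMSO and 100% = DMSO alone without agonist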
Target sequence (P11229 whole entry, looked up): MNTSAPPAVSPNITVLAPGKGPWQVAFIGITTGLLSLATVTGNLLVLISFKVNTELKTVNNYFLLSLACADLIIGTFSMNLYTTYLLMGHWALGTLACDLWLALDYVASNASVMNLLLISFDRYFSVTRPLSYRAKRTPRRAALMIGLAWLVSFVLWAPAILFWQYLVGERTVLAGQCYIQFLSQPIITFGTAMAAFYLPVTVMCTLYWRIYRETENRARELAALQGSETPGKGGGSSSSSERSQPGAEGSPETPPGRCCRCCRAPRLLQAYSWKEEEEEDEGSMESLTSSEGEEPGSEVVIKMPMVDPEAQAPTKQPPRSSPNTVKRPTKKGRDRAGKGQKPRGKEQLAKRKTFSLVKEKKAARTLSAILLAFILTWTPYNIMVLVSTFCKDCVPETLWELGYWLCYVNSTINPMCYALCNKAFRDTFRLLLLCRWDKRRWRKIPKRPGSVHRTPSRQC
M1 ag parental: nonselective activator or artifact in parental CHO-K1 cells; activation, % at 3 µM; 360,000 tested, 0.48% active; Fluo-8 calcium fluorescence; scaled to maximal ATP response, vehicle zero; AID 602248; in the data active = activation above about 15%;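 note: untransfected CHO-K1 host cells lacking M1 receptor as counterscreen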
CHO-K1 Ca antag: counter-screen for M1 antagonists: effect in parental CHO-K1 cells; inhibition, % at 3 µM; ATP-induced calcium, Fluo-8 fluorescence; 360,000 tested, 0.6% active; AID 602250;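 active = inhibition above a per-plate cutoff, the plate's mean sample inhibition plus 3 SD, cut at about 24% in these data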;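 note: 0% = DMSO plus EC80 ATP and 100% = DMSO alone without ATP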
M1 PAM parental: nonselective activator or artifact in parental CHO-K1 calcium assay; ATP EC20, Fluo-8 calcium fluorescence; 0% at ATP EC20, 100% at ATP max; activation, % at 3 µM; 360,000 tested, 0.02% active; AID 602247;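 active = activation above the run cutoff, the mean activation of all test compounds plus 3 SD, cut at about 40% in these data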;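 note: peak over basal fluorescence ratio in a 140 s read after ATP addition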
M1 PAM: positive allosteric modulators of human M1 muscarinic receptor. CHO-K1 hM1, Fluo-8 calcium fluorescence, ACh EC20; 0% = ACh EC20, 100% = maximal ACh. 360,000 tested, 0.088% active. P11229. activation, % at 3 µM; in the data active = activation above about 19%, passing the limit was not always enough
M1 ag: agonists of human M1 muscarinic receptor. P11229. CHO-K1 hM1, Fluo-8 calcium fluorescence, agonist mode; 0% DMSO, 100% acetylcholine EC100. activation, % at 3 µM. 360,000 tested, 0.33% active;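 active = activation above the run's mean compound activation plus 3 SD, cut at about 16% in these data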;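 note: peak over basal fluorescence ratio within a 140 s kinetic read after compound addition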
Active calls of the source: *; . = not tested or not shown. Most compounds without a hit are left out; they make up all but 2.3% or so of the library.

SMILES	CHRM1 antagonist	M1 ag parental	CHO-K1 Ca antag	M1 PAM parental	M1 PAM	M1 ag
CCOC(=O)C1CCC(CNCc2ccccc2C)CC1 (centres undefined)	53*	1	-17	14	-23	-8
COc1ccc(Nc2ncnc3ccccc23)cc1	-12	1	-14	14	9	-2
O=C(CCc1nc(-c2ccccc2F)no1)Nc1ccc(Oc2ccccc2)cc1	16	8	24*	-3	-11	0
OC1(c2ccc(Br)cc2)CCN(Cc2cccc(Br)c2)CC1	35*	1	-9	12	-17	5
O=C(Nc1ccn(Cc2ccccc2F)n1)c1ccc(COc2ccc(Br)cc2)cc1	33*	8	10	-8	-21	2
CCNC(=O)c1cc(Br)ccc1Cl	8	0	24*	10	8	-2
COc1cc(CN2C[C@@H](CO)O[C@@H](n3cnc4c(NCc5ccco5)ncnc43)C2)cc(OC)c1OC	-8	2	-6	4	-4	-1
COCC(=O)N1CCC(c2nc3ccccc3[nH]2)CC1	-5	1	-8	-2	0	20*
CCOC(=O)C1=C(C)NC(=O)/C1=C\N(C)C	12	0	28*	-15	-11	-2
O=c1nc(-c2ccccc2)c2cc(Br)ccc2[nH]1	-7	0	-4	-3	15	5
O=C(CN1C(=O)CC(c2ccco2)Sc2ccccc21)Nc1ccc2c(c1)OCCO2 (centres undefined)	38*	5	0	-8	-22	-8
CC(=O)CC(=O)NC1CCc2ccccc21 (centres undefined)	-7	0	13	-22	1	0
COc1ccc(CC(=O)NC(=S)Nc2ccc(S(=O)(=O)NC(C)(C)C)cc2)cc1	-15	11	1	29	9	24*
Cc1ccc(NC(=O)C(C)OC(=O)CCN=C2NS(=O)(=O)c3ccccc32)cc1 (centres undefined)	-12	1	-9	10	6	-5
Cc1occc1C(=O)Nc1cnn(CCCC(=O)O)c1	1	0	-9	8	1	-2
C[C@H](O)[C@@H]1CN2CCc3c([nH]c4ccccc34)[C@@H]2C[C@@H]1N(C)Cc1cc(Cl)cc(Cl)c1	-3	0	-8	-8	-5	33*
Cc1c(N=Cc2nc3ccccc3[nH]2)c(=O)n(-c2ccccc2)n1C	0	0	31*	-6	1	-4
CC(CCc1ccccc1)NC(=O)CN1CCN(Cc2ccc(Cl)cc2)C1=O (centres undefined)	6	0	28*	-11	-7	-7
CCCCCC(=O)Nc1ccc(N2CCN(CC)CC2)c(Cl)c1	69*	0	-3	16	-23	-7
Cc1cc(-c2ccc(C)c(S(=O)(=O)NCC3CCN(Cc4ccc(F)cc4)CC3)c2)on1	-6	4	-14	0	-4	-4
O=C(O)c1cccc2c1/C(=N/O)c1ccccc1-2	-21	1	-17	13	29*	1
CCOC(=O)c1c(C)n(C)c2ccc(OCC(O)CNCCc3ccccc3)cc12 (centres undefined)	-8	12	31*	4	6	-8
Cc1ccc(C)c(NC(=O)Nc2ccc3c(c2)OCO3)c1	-16	0	29*	-15	12	-4
O=C(NCC1CCCO1)c1ccc(N2C(=O)C3CCCCC3C2=O)cc1 (centres undefined)	1	0	-16	1	-1	-1
Cc1c(Cl)ccc2c1NC(=O)[C@]21N[C@@H](Cc2ccccc2)[C@H]2C(=O)N(c3ccc(F)cc3)C(=O)[C@H]21	12	8	-13	16	1	17*
SMILES	CHRM1 antagonist	M1 ag parental	CHO-K1 Ca antag	M1 PAM parental	M1 PAM	M1 ag
COC(=O)c1ccc(CN2CCCC(CNC(=O)Cc3ccc(OC)cc3)C2)cc1 (centres undefined)	14	1	-13	6	-6	30*
CCOC(=O)c1ccccc1NC(=O)CN(c1ccccc1C)S(C)(=O)=O	-4	0	30*	-5	8	-3
CC(C)[C@H](NC(=O)[C@@H]1CSC2c3ccccc3C(=O)N21)C(=O)N1CCCCC1 (some centres undefined)	-3	2	-8	7	2	-3
O=C(COc1ccc2ccccc2c1Br)Nc1ccncc1	30*	15*	11	-12	-6	5
COc1cccc(NC(=O)/C=C/c2ccc(S(=O)(=O)N3CCOCC3)cc2)c1	-4	3	-2	-13	13	0
CCn1ncc(CN2CCCC(C(=O)Nc3cccc(-c4cc5ccccc5[nH]4)c3)C2)c1C (centres undefined)	25*	1	7	-14	-9	-2
O=C(NCCCNC(=O)c1c(F)cccc1F)c1c(F)cccc1F	-5	0	-18	19	5	-4
CN(C)c1nc(N)c2nccnc2n1	-5	2	-2	23	5	-2
O=[N+]([O-])c1cnccc1-n1nnc2ccccc21	.	0	-7	4	.	.
CCN(C(=O)c1ccco1)c1nnc(-c2cccnc2)s1	-7	0	-18	5	7	-3
CN(CCN(C)C(C)(C)C)C(=O)C(c1ccccc1)c1ccccc1	97*	1	-2	-10	-27	-6
COc1ccc(NC(=O)CCNC(=O)c2ccccc2Cl)cc1S(=O)(=O)N1CCCCC1	-9	0	-6	7	3	0
N#Cc1c(-c2ccccc2)cc2nc3ccccc3n2c1N	-7	2	12	10	4	-6
Nc1c(C(=O)NCc2ccccc2)nnn1Cc1ccc(F)cc1	-5	4	-9	17	4	20*
CN1CCN(/N=C/c2ccc(OCc3ccccc3)cc2)CC1	58*	5	-5	0	-25	-5
COc1cc(CN2CCCC(C(=O)c3ccc(C(C)(C)C)cc3)C2)cc(OC)c1O (centres undefined)	9	1	-7	-4	-15	-10
COc1ccc(C(C)=O)c(OCC(=O)NCCC2=CCCCC2)c1	-9	4	5	2	8	2
Cc1csc(NC(=O)CSc2nnc(-c3ccoc3C)o2)n1	-13	0	-7	13	6	-1
CCN1CCN(CCNC(=O)c2ccc3c(c2)N(Cc2ccc(F)cc2)C(=O)/C(=C/c2ccccc2)S3)CC1	4	2	-12	23	-7	-6
